proKLK7 act = activates the human kallikrein-7 zymogen; P49862; purified proKLK7, EDANS-DABCYL substrate fluorescence; 100% is mature enzyme control, 0% vehicle; activation, % at 7 µM; 370,000 compounds, 0.9% hits; AID 652039;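 active means activation above the mean of all tested compounds plus 3 SD, computed per campaign excluding outliers beyond control limits, cut at about 13% in these data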
Target sequence (P49862 whole entry, looked up): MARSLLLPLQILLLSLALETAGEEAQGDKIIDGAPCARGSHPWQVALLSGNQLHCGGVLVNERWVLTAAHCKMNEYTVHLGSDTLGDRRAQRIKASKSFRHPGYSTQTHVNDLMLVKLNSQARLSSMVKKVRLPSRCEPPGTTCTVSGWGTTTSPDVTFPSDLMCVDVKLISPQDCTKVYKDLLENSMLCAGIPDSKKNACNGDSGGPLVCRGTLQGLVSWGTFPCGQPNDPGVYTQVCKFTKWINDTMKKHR
MsrA act = activates bovine MsrA enzyme. purified bovine MsrA, absorbance read-out. AID 602163. 360,000 compounds, 0.3% hits. activation, % at 10.6 µM; in the data active means activation above about 7.5%;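 further: 0% = vehicle and 100% = reference activator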
MsrA inh = bovine MsrA inhibition; purified bovine MsrA, absorbance read-out; inhibition, % at 15.5 µM; 360,000 compounds, 0.75% hits; in the data active means inhibition above about 4.5%;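 further: 0% = vehicle wells with enzyme and 100% = reference inhibitor wells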
SMARCA2 activ = increases SMARCA2 function in MMTV reporter cells. activation, % at 9.1 µM. AID 652017. MG213 cells, MMTV-luciferase reporter, dexamethasone, overnight. 370,000 compounds, 1% hits; in the data active means activation above about 7.8%;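 further: 0% = vehicle wells and 100% = reference activator wells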
proKLK7 act conf = confirmation of human kallikrein-7 zymogen activators. AID 686949. 3,200 compounds, 68% hits. shares compounds with proKLK7 act. activation, % at 7 µM. purified proKLK7, EDANS-DABCYL substrate fluorescence; scaled: vehicle 0, mature enzyme 100;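 active means activation, as change over the incubation, above the mean of all tested compounds plus 3 SD, cut at about 13% in these data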
EDANS interfere = counter-screen for kallikrein-7 activators: EDANS-DABCYL optical interference; EDANS-DABCYL substrate fluorescence interference, no enzyme, 4 h; solvent 0%, active enzyme control 100%; activation, % at 7 µM; 3,200 compounds, 80% hits; shares compounds with proKLK7 act;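 active means activation above the all-compound mean plus 3 SD, ignoring values outside control-based bounds, cut at about 4.8% in these data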;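 further: value is the 4 h activation minus the activation read at time zero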
EDANS interf = optically interferes with EDANS-DABCYL fluorescence, kallikrein-7 activator counter-screen | 250 compounds, 20% hits | EC50, µM | shares compounds with proKLK7 act | EDANS-DABCYL peptide fluorescence interference, no enzyme;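 active means compounds that raise the fluorescence signal in this interference counterscreen, with EC50 at or below 10 µM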;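 further: intact quenched peptide substrate alone read at 355 nm excitation and 520 nm emission; signal is fluorescence gain from T0 to T4 after four hours at room temperature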
* hit, by the source's call; i = inactive; . = not tested or not shown. A selection: hits, their analogues and other compounds. The true share with any hit is near 2.8%.

SMILES | proKLK7 act | MsrA act | MsrA inh | SMARCA2 activ | proKLK7 act conf | EDANS interfere | others
COc1cc2c(cc1OC)CSC1C(=O)N(C)C(SC2)C(=O)N1C | -0.3 | . | . | -1.5 | . | .
CN1/C(=N\O)c2cccc3cccc1c23 | 20.8* | -1.3 | -0.3 | -2.2 | 40.1* | 50.6*
c1coc(-c2nc3nc4ccccc4nc3n2CC2CCCO2)c1 (stereo not given) | 21.6* | 2.1 | 1.7 | 0.3 | 8.3 | 13.3*
CC(=O)NNC(=O)CN1C(=O)/C(=C/c2ccccc2)SC1=S | -0.2 | -1.4 | 2.1 | 1.9 | . | .
CCOC(=O)c1c(NC(=O)c2ccco2)n(C2CCCCC2)c2nc3ccccc3nc12 | 20.9* | -10.7 | -1.2 | -4.2 | -18.6 | -28.0
CC(=O)/C=C(\C)Nc1ccc(-c2cnc(-c3ccccc3)o2)cc1 | 57.4* | -5.0 | 3.7 | 5.8 | 63.4* | 63.7*
CC1(C)Oc2cc3oc(=O)ccc3c3c2C2C1CCC(C)(O3)C2O (stereo not given) | 15.8* | -5.6 | 2.1 | 0.0 | 24.1* | 30.5*
NC(=O)c1ccsc1NC(=O)COC(=O)c1ccccc1F | -0.2 | -1.2 | 0.0 | -0.8 | . | .
CC(C)C[C@H]1CNC(=O)C(=O)N1C[C@@H]1CCCN1C[C@H](Cc1ccc(O)cc1)N1C[C@H](Cc2ccccc2)N(CC2CCCCCC2)C(=O)C1=O | -2.5 | -4.3 | 0.3 | -2.1 | . | .
Cc1ccc(-c2nc(=O)[nH]c3ccccc23)cc1 | 14.3* | -2.0 | -0.2 | -0.5 | 16.4* | 18.9*
COc1ccccc1Oc1c(C)oc2c(CN3CCOCC3)c(O)ccc2c1=O | 189.2* | -0.6 | 1.6 | 1.6 | 42.2* | 48.6*
Cc1cccc(S(=O)(=O)N[C@@H]2CC[C@@H](CCNS(=O)(=O)c3ccccc3F)O[C@@H]2CO)c1 | 0.3 | . | 0.4 | 3.0 | . | .
CC(=O)Nc1ccc(C(=O)COC(=O)c2cc(C)oc2C)c(F)c1 | 0.0 | -14.4 | -0.2 | 0.0 | . | .
CCCN1C(=O)c2ccccc2NC1c1ccc(Cl)cc1 (stereo not given) | 15.6* | -4.7 | -1.9 | -1.1 | 6.2 | 7.0*
CN(C(=O)C1CCOC1)c1nnc(-c2cnccn2)s1 (stereo not given) | 28.6* | -3.7 | 1.4 | -3.1 | 26.0* | 25.9*
Cc1ccc(C(=O)/C=C/Nc2ccc(S(=O)(=O)Nc3cc(C)nc(C)n3)cc2)cc1 | 29.6* | -2.0 | 2.4 | -1.4 | 148.4* | 118.9*
COc1ccccc1C1C2=C(CC(C)(C)CC2=O)Nc2nnnn21 (stereo not given) | 15.4* | -6.8 | 0.4 | 2.2 | 22.5* | 19.8*
CCCCOCCCNC(=O)C[C@H]1C[C@@]2(C(=O)OC)C(=C[C@H](C(C)(C)C)O[C@@H]2C)N(Cc2ccco2)C1=O | 0.3 | . | . | -4.7 | . | .
COCCNc1cc(C)nc2c3c(C)cc(C)nc3nn12 | 81.2* | -0.8 | 2.3 | 2.1 | 70.5* | 62.7*
CCN(CC)C(=O)Cn1cc(C(=O)C(=O)Nc2ccc3c(c2)OCO3)c2ccccc21 | 57.2* | -1.9 | 2.0 | 4.5 | 24.4* | 43.9*
CCc1cc2c(nc1CC)CCCN2CCOC | 28.6* | . | 0.2 | 1.6 | -9.7 | -9.5
C/C(=N\NC(=O)c1sccc1C)c1cccnc1 | -0.3 | 0.1 | 0.7 | 5.0 | . | .
Cc1ccc2c(c1)-c1c(cnn1CC(=O)NCCc1ccc(Cl)cc1)CO2 | 0.5 | . | . | -5.6 | . | .
COc1ccccc1C1C=C(c2ccc(C)cc2)Nc2nnnn21 (stereo not given) | 19.0* | -10.8 | -0.3 | 2.0 | 21.7* | 17.3* | EDANS interf=i
COCC(=O)N(C)c1nnc(-c2cnc(C)cn2)s1 | 16.6* | -11.6 | 0.5 | 2.3 | 69.9* | 81.4*
SMILES | proKLK7 act | MsrA act | MsrA inh | SMARCA2 activ | proKLK7 act conf | EDANS interfere | others
CCOCCCn1c(=N)c(C(=O)NCCN2CCOCC2)cc2c(=O)n3cccc(C)c3nc21 | 45.3* | -3.0 | 1.3 | 2.6 | 13.6* | 3.4 | EDANS interf=>69.5
CCOC(=O)N1CCN(C(=O)Nc2ccc3nccnc3c2)CC1 | 5.8 | -9.6 | 0.8 | -1.8 | . | .
CCCCCCCCN1CN2Cc3cc(OC)ccc3C2CS1(=O)=O (stereo not given) | 0.0 | . | . | -2.6 | . | .
C=CCn1c(SCC(=O)Nc2ccccc2-c2ccccc2)nnc1-c1ccc(Cl)cc1 | 0.6 | . | . | -7.2 | . | .
CC1=C(C(=O)N2CCOCC2)C(c2ccccc2F)C2=C(CC(C)(C)CC2=O)N1 (stereo not given) | 9.4 | -0.7 | 2.7 | -0.5 | . | .
COC(=O)c1ccc(Oc2c(C(F)(F)F)oc3c(CN4CCN(C)CC4)c(O)ccc3c2=O)cc1 | 7.8 | -5.4 | 2.1 | -0.3 | . | .
CCNC(=O)C1CCCN(C(=O)C(c2ccccc2)c2ccccc2)CC1 (stereo not given) | -0.3 | 0.1 | 0.9 | -2.9 | . | .
Cc1cc(N/C(=C\C(=O)c2ccccc2)c2ccccc2)ccc1Br | 0.7 | . | 0.2 | -0.6 | . | .
Cc1ccc2nc(NC(=O)c3ccc4ncsc4c3)sc2c1 | 14.5* | -1.5 | 1.4 | -2.1 | 14.7* | 6.8* | EDANS interf=i
CCCCN(C)Cc1c(O)ccc2c(-c3ccccc3)cc(=O)oc12 | 17.3* | 2.1 | 1.4 | 2.4 | 17.4* | 22.9*
CN(C)c1c(-c2ccccc2)cc(-c2ccccc2)[nH]c1=O | 15.6* | 1.7 | 1.5 | 2.2 | 2.1 | 4.9*
CC(C)CNC(=O)c1cccc2c(-c3cccc(C(N)=O)c3)coc12 | 0.8 | -2.3 | -0.1 | -2.6 | . | .
O=C(NCC1CCCO1)c1ccc(Br)c(S(=O)(=O)N2CCOCC2)c1 (stereo not given) | 0.0 | -1.0 | 0.3 | 4.8 | . | .
O=C(Nc1nc2ccc([N+](=O)[O-])cc2s1)c1ccco1 | -0.2 | . | -0.4 | 5.2 | . | .
CCN(CC)C(=O)Oc1cc2c(-c3cc4cccc(OC)c4o3)cc(=O)oc2cc1C | -0.4 | -2.9 | 0.3 | -1.9 | . | .
O=C(C(=O)N1CCC(CNS(=O)(=O)c2cc(C(F)(F)F)cc(C(F)(F)F)c2)CC1)c1cc2ccccc2o1 | -0.4 | . | 1.0 | -2.4 | . | .
CSc1nnc(-c2cccn(Cc3ccccc3)c2=O)o1 | 12.7* | -7.1 | 1.9 | -0.5 | 25.7* | 38.1*
CCc1cc2c(CN3CCN(CC)CC3)cc(=O)oc2cc1O | 70.6* | -3.1 | 1.8 | 3.2 | 73.2* | 74.6*
COc1ccc(OCC2CN(C3CCCC3)S(=O)(=O)CCO2)cc1 (stereo not given) | -0.5 | . | -0.9 | -4.1 | . | .
COC(=O)c1sc(-c2ccc(Cl)cc2)cc1NC(=O)COCC(=O)O | 0.2 | -4.1 | 3.5 | -0.4 | . | .
CC1(C)CN(C2CCCCC2)C(=O)[C@H]1CC(=O)Nc1ccc(Br)cc1 | 0.1 | -2.8 | 0.8 | -4.7 | . | .
COc1nc(-c2ccccc2)c2cc(C)ccc2n1 | 12.7* | -1.9 | 0.7 | -0.6 | -1.8 | 1.6
O=c1[nH]cnc2nc(-c3ccccc3)c(-c3ccccc3)nc12 | 28.8* | -1.2 | 0.8 | -6.6 | 29.0* | 30.3*
